From PubChem BioAssay (NCATS) come the findings set out here.

Records with an inconclusive call do not appear. Unmarked numbers belong to inactive results. Calls come from the whole dose curve; as a rule, active = well fitted inhibition curve with a large enough effect; inconclusive = small, poorly fitted or top-dose-only effect; inactive = flat fitted curve, though single readings scatter.

The assay has as its system Zika virus NS2B-NS3 protease. In words: Primary screen GU AMC qHTS for Zika virus inhibitors (AID 1347154).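 Note: 0% = no-inhibitor control and -100% = no-enzyme control; nearly all actives have a fitted effect of over 70% in size.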 The settings on record: Zika NS2B-NS3 unlinked protease, AMC fluorogenic substrate; series mostly up to 54.1 µM; activity change, negative = inhibition: at the top concentration. In a few lines: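 Fluorogenic AMC-substrate cleavage by noncovalent NS2B-NS3 protease complex (25 nM, pH 8.0 Tris buffer with Tween 20) followed for 15 minutes at room temperature (~20% conversion). Percent inhibition from ex340/em450 signal change, fitted by 4-parameter Hill equation.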
In general terms: In qHTS, concentration-response curves come from the screen itself.
With `C[C@]12CC[C@H]3[C@@H](CC[C@@]45O[C@H]4C(O)=C(C#N)C[C@]35C)[C@H]1CC[C@H]2O`, the “activity change, negative = inhibition” value was -9.87%.

Take `COc1cccc(C(=O)CCN[C@@H](C)[C@H](O)c2ccccc2)c1`: the “activity change, negative = inhibition” value is -3%.

Consider `CCN(CC)CCc1c[nH]c2ccccc12`, for which the “activity change, negative = inhibition” value was 1.32% [at 194 µM]. With `ClCCN1CCCC1`, the “activity change, negative = inhibition” value is -4.84%. Take `CC(=O)NC1CCSC1=O` (configuration not stated): the “activity change, negative = inhibition” value is -1.21%.

For `COP(=S)(OC)SCN1C(=O)c2ccccc2C1=O`, the “activity change, negative = inhibition” value is 5.39%. For the compound `[N-]=[N+]=CC(=O)OC[C@H](N)C(=O)O`, the “activity change, negative = inhibition” value is 2.45%. Regarding `CCc1cc2c(s1)-n1c(C)nnc1CN=C2c1ccccc1Cl`, the “activity change, negative = inhibition” value is 1.2%. Take `C[C@@H]1CC2=CC(=O)CC[C@@H]2[C@H]2CC[C@@]3(C)[C@@H](CC[C@]3(C)O)[C@@H]21`: the “activity change, negative = inhibition” value is -4.05%. In the case of `O=C1CN=C(c2ccccc2)c2cc([N+](=O)[O-])ccc2N1`, the “activity change, negative = inhibition” value was -4.17%. With `C#C[C@]1(O)CC[C@H]2[C@@H]3CCC4=CC(=O)CC[C@]4(C)[C@H]3CC[C@@]21C`, the “activity change, negative = inhibition” value is 1.45%. As to `CNCC(=O)c1ccc(O)c(O)c1`, the “activity change, negative = inhibition” value is -3.66%. Take `CCCOC(=O)c1cncn1C(C)c1ccccc1` (configuration not stated): the “activity change, negative = inhibition” value was 2.26%. For `C[C@H]1[C@@H]2Cc3ccc(O)cc3[C@@]1(C)CCN2C`, the “activity change, negative = inhibition” value was 2.69% [at 194 µM]. Consider `NNc1ccccc1`, for which the “activity change, negative = inhibition” value is -1.21%. In the case of `O=C1OC(CCN2CCCCC2)OC1(c1ccccc1)c1ccccc1` (configuration not stated) it was 2.61%.

With `COc1cc(CCN)cc(OC)c1OC`, the “activity change, negative = inhibition” value is -2.64% [at 104 µM].
